Laboratory results taken from article PMC7819943, “Rice protein-binding microarrays: a tool to detect cis-acting elements near promoter regions in rice”.
Over roughly 39,000 sequences, “fluorescence intensity (a.u.)” has its median near 4,300; the highest 2% begin near 39,000. The entries come from a sample that favours the highest values as a whole.

target: T1, OsSMF1 (Oryza sativa, UniProt Q6ZLB0 1-436); test: protein-binding microarray (RPBM); PBS, 2% BSA, 51.3 ng/ul salmon testes DNA, 50 uM zinc acetate, 200 nM TF, 25 C, 1 h; high values mean tight binding; conditions: protein: recombinant; tags: N-terminal polyhistidine and DsRed monomer fusion (pET32a); chain copies: 2; label: CyDye5-dUTP incorporated in the synthesized complementary strand; 3' TTTTT single-stranded linker to array surface; dsDNA, one strand shown
T1 sequence: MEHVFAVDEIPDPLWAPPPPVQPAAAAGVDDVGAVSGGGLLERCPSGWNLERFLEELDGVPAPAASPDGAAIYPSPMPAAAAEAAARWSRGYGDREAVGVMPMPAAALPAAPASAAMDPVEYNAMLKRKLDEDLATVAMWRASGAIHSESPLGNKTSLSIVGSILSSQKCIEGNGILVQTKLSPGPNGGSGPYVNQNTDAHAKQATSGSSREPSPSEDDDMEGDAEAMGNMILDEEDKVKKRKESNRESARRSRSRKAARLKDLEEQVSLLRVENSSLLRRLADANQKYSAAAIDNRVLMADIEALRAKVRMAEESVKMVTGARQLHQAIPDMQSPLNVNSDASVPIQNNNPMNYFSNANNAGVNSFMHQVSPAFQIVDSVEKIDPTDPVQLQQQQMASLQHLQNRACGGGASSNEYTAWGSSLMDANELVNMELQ
Outline: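 Transcription factors were made in E. coli BL21-CodonPlus as N-terminal fusions to a polyhistidine tag and DsRed, then purified on Ni–NTA. After primer extension with Cy5-dUTP and blocking with 2% BSA, a custom Agilent array was exposed for 1 h at 25 °C to 200 nM protein in PBS, 2% BSA, salmon testes DNA and 50 µM zinc acetate. Washed arrays were scanned on an Axon 4000B, and the binding signal is per-feature fluorescence intensity in arbitrary units.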

In order of rising binding signal:
1. AAGTTTGGCTGTATTTATTCCACACCATAATTGAAAGTTTCGGAGTCACCTAGTGCAG  3160 fluorescence intensity (a.u.)
2. TGCAGGGACGATCTGATGGACAGCTCGGATTCGTCCCACACGGAGTCACCTAGTGCAG  3190 fluorescence intensity (a.u.)
3. ACTATATATATACACTACGGTTGACAAAGACATCCCAACACGGAGTCACCTAGTGCAG  3240 fluorescence intensity (a.u.)
4. AGATGGGCTTGAGAATGTGATGTCTCGTTTAATTGGGCCCCGGAGTCACCTAGTGCAG  3310 fluorescence intensity (a.u.)
5. CAACTGGCCATGTATGCACATGCACCCCAGAGACAACCTACGGAGTCACCTAGTGCAG  3420 fluorescence intensity (a.u.)
6. AGCAAAGCTGCCAGAGCACGGCACAGCACACAGGTGACGGCGGAGTCACCTAGTGCAG  3450 fluorescence intensity (a.u.)
7. ATCCAATCTGAGCCGTCCGCTGTACACCGTAGATCTATATCGGAGTCACCTAGTGCAG  3450 fluorescence intensity (a.u.)
8. CAAGAGATAAGGAGCAATCGATCCAGCGTGGCGGCATGCACGGAGTCACCTAGTGCAG  3470 fluorescence intensity (a.u.)
9. CGGAGAGGGAGAAGGAGAGGAGAGGGGCTGATAGGTGGGGCGGAGTCACCTAGTGCAG  3520 fluorescence intensity (a.u.)
10. GTTGACGGGGTTTGTGAGGTGTGGCGGTGACTTGGAAAGACGGAGTCACCTAGTGCAG  3540 fluorescence intensity (a.u.)
11. CGCACCCGCACAGCACCACACCACCTGCCTAGCGCCAAGCCGGAGTCACCTAGTGCAG  3560 fluorescence intensity (a.u.)
12. TTCACAACACTTGCATGAACTCAGGTGTCAATGGTAAGGTCGGAGTCACCTAGTGCAG  3560 fluorescence intensity (a.u.)
13. CCCACGGGATTGTCGGTCCCTCGTTTTGGTGATGCAGGACCGGAGTCACCTAGTGCAG  3570 fluorescence intensity (a.u.)
14. CTTCTCCTGCATGGCAAGTCGCTGATCACAACTACGCATCCGGAGTCACCTAGTGCAG  3610 fluorescence intensity (a.u.)
15. ATCATGTACATCTCATAGTCAACAATATTCATCACAATCTCGGAGTCACCTAGTGCAG  3640 fluorescence intensity (a.u.)
16. ATTGTTGACACTATGACTTTCTTACTTTGACCGCAATTTTCGGAGTCACCTAGTGCAG  3720 fluorescence intensity (a.u.)
17. AGTTGAGCTCCTTGTCATTGATGAAGCTGCTGCTATTCCACGGAGTCACCTAGTGCAG  3740 fluorescence intensity (a.u.)
18. CGCACGATGATCATGTGTTGGTGTTGGCATGCAATGCAACCGGAGTCACCTAGTGCAG  3780 fluorescence intensity (a.u.)
19. ATGGTTAGCATTAATCACTAATCACGTCATCATTAGTGCTCGGAGTCACCTAGTGCAG  4040 fluorescence intensity (a.u.)
20. ATTGGATGCTGAATTGATGAGTACATACGTATACGTATACCGGAGTCACCTAGTGCAG  4160 fluorescence intensity (a.u.)
21. ACAGTAGCACCGGAAAGCTGCATGTGAAGTCTAGTCAACGCGGAGTCACCTAGTGCAG  4250 fluorescence intensity (a.u.)
22. TGTAACTATTCTCGCGACACGTACACACCAACACATAAACCGGAGTCACCTAGTGCAG  4520 fluorescence intensity (a.u.)
23. TTTTGGATGCAGCATATGGTTGTCCCGATGCAAAATCCTCCGGAGTCACCTAGTGCAG  4530 fluorescence intensity (a.u.)
24. CAAGCAATGCAAGGCAAGAGGTAATTGGCCGTGGAATCCACGGAGTCACCTAGTGCAG  4720 fluorescence intensity (a.u.)
25. GTTATCGTCATTACGTCAATACGTGTTTTCGAAAATAATTCGGAGTCACCTAGTGCAG  4860 fluorescence intensity (a.u.)
26. GAAACCCGGCCACATCACTCCTTCCCTATGCTCCAGTGAGCGGAGTCACCTAGTGCAG  8040 fluorescence intensity (a.u.)
27. GACACCACCGCCGCCGCCGTCCTCGTCATCTCCAGATCGCCGGAGTCACCTAGTGCAG  9120 fluorescence intensity (a.u.)
28. TCCTCCAGATGTTACAGTCTCCGAATTTCAGTGATGTCACCGGAGTCACCTAGTGCAG  11800 fluorescence intensity (a.u.)
29. CTCCTCCATTGCCAGTTGCTACTCATCCTCATCCTCTCCACGGAGTCACCTAGTGCAG  22600 fluorescence intensity (a.u.)
30. CATAACAACCACTAAAACATTATGAATATTTTGTACATACCGGAGTCACCTAGTGCAG  22800 fluorescence intensity (a.u.)
31. ATACAAAACTAGAAACAAGACATACCAACATCACAACATGCGGAGTCACCTAGTGCAG  26100 fluorescence intensity (a.u.)
32. TCATCTGGTACAAAATATATAGGACATCAATCATGGGGAACGGAGTCACCTAGTGCAG  26200 fluorescence intensity (a.u.)
33. CCAGTTTTGTCCACGTGGCAGCTGACTCACGGTGGGACCCCGGAGTCACCTAGTGCAG  29200 fluorescence intensity (a.u.)
34. CTCCGTGATCGTCATGTCAAGACGCAAAATAAAGAGCAATCGGAGTCACCTAGTGCAG  33400 fluorescence intensity (a.u.)
35. GAGAAAGGAACAACTACAAAAGACACACATATATACTATGCGGAGTCACCTAGTGCAG  39400 fluorescence intensity (a.u.)
36. TAGATCAATGATGTTGCATGCAACTCACGCGACACATGGTCGGAGTCACCTAGTGCAG  40000 fluorescence intensity (a.u.)
37. TGAATATAAACACAACTACATTTAGCGACAGAAGAAGAACCGGAGTCACCTAGTGCAG  40600 fluorescence intensity (a.u.)
38. TGGGTCCCACGCAATAGTGGACCTGATGAATTGCAGGATTCGGAGTCACCTAGTGCAG  41100 fluorescence intensity (a.u.)
39. CAAAGGAACACATCTGGGTCATCAGACAACTCAATAGAGTCGGAGTCACCTAGTGCAG  43000 fluorescence intensity (a.u.)
40. TGAGGATGCAAGAGAATCCTAAAAGGTAAGGCAGCATGCACGGAGTCACCTAGTGCAG  44100 fluorescence intensity (a.u.)
41. CCAAAGCTGCGCAGCACCCTGAACGGCACCACACCACGGACGGAGTCACCTAGTGCAG  57400 fluorescence intensity (a.u.)
42. CACACGCAAAGCTGCAAAAGTTGAATTCCATTATTCCACACGGAGTCACCTAGTGCAG  65500 fluorescence intensity (a.u.)
